Assay results as given in PubChem BioAssay (NCI).
“And” between values parts separate entries of the source, which are not always exact repeats. Equal entries are not always repeated. This is part of a sample that, as a whole, favours compounds with a hit. Of some 83,000 tested, about 20% had one in any assay.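 Percent growth is the endpoint: 0 to 100 indicates growth inhibition (40 means 60% inhibition), 0 means no net growth, and negative values indicate cell death.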 Unmarked numbers belong to inactive results. The source made the active and inactive calls. The calls were made as follows: active = growth percent below 10; inactive = the rest.

Tested on: HL-60(TB) leukemia
Assay: NCI-60 one-dose screen, 48 h (100 = growth as untreated, 0 = no growth, -100 = all killed)

CN1CC[C@@H](c2c(O)cc(O)c3c(=O)cc(-c4ccccc4Cl)oc23)[C@@H](O)C1
growth (10 µM unless noted): -29.1% (active)

CCc1ccccc1-n1c(N)c(C#N)c(-c2ccc(OC)c(OC)c2)c(C#N)c1=O
growth (10 µM): 113% | growth (100 µM): 122%

O=C(O)c1c(Cl)c(Cl)c(Cl)c(Cl)c1-c1c2cc(I)c(=O)c(I)c-2oc2c(I)c(O)c(I)cc12
growth (10 µM): 103% and 104% and 109% | growth (100 µM): -52.2% (active)

O=C(O)c1sccc1O
growth (10 µM): 62.6% | growth (100 µM): 3.63% (active)

CC(=O)/C=C/c1ccc(N(CCO)Cc2ccc(C(C)(C)C)cc2)cc1
growth (10 µM): 69.6% | growth (100 µM): -55.3% (active)

O=C1CCCN1c1cccc2cccnc12
growth (10 µM unless noted): 101%

COc1ccc(C(=O)/C=C/c2ccc(OCc3ccc(Cl)cc3)cc2)cc1OC
growth (10 µM): 81.2% | growth (100 µM): 18.7%

CC#C[C@]1(O)CC[C@H]2[C@@H]3CCC4=CC(=O)CCC4=C3[C@@H](c3ccc4c(c3)OCO4)C[C@@]21C
growth (10 µM): 67.5% | growth (100 µM): -22.9% (active)

Cc1ccc(Nc2nnc(-c3cc(-c4ccncc4)n(-c4ccccc4)n3)s2)cc1
growth (10 µM unless noted): 66.3%

O=C(/C=C/c1cccc(Oc2ccc(Cl)cc2)c1)c1ccccc1
growth (10 µM): 73.9% | growth (100 µM): -51.8% (active)

O=C(O)Cc1ccccn1
growth (10 µM unless noted): 106%

CN(Cc1cnc2nc(N)nc(N)c2n1)c1ccc(C(=O)N[C@@H](CCC(=O)O)C(=O)O)cc1
growth (2.5 µM): 27% | growth (10 µM): 24.1%

CCNS(=O)(=O)c1ncnc2nc[nH]c12
growth (10 µM unless noted): 112%

S=c1nc[nH]c2nc[nH]c12
growth (10 µM): 13.8% | growth (50 µM): 12.6%

O=C(/C=C/CN1CCOCC1)Nc1cc2c(Nc3ccc(F)c(Cl)c3F)ncnc2cc1OCCOC(F)F
growth (10 µM unless noted): 76.9%

CC(=O)O[C@H]1C(=O)[C@@]2(C)[C@H]([C@H](OC(=O)c3ccccc3)[C@]3(O)C[C@H](OC(=O)[C@H](O)[C@@H](NC(=O)c4ccccc4)c4ccccc4)C(C)=C1C3(C)C)[C@]1(OC(C)=O)CO[C@@H]1C[C@@H]2O
growth (0.01 µM): -8.36% (active) | growth (2.5 µM): -43.6% (active) | growth (5 µM): -42.4% (active) | growth (10 µM): -12.3% (active) and -35.8% (active)

COc1cccc(/C=N/Nc2nc3ccccc3s2)c1OC
growth (10 µM unless noted): 49.9%

CC(C)(C)c1cc(NC(=O)Cc2ccc(-c3cnc4cc(-c5cnn(CCN6CCOCC6)c5)ccc4n3)cc2)no1
growth (10 µM): 4.17% (active) | growth (30 µM): 6.45% (active)

Oc1nc(NCCc2ccccc2)sc1/C=C1\C=Nc2ncccc21
growth (10 µM unless noted): -6.57% (active) and 6.77% (active)

O=C1Nc2ccc(C(=O)O)c(O)c2C1=O
growth (10 µM unless noted): 99.8%

Cc1c2oc3c(C)ccc(C(=O)N[C@@H]4C(=O)N[C@H](C(C)C)C(=O)N5CCC[C@H]5C(=O)N(C)CC(=O)N(C)[C@@H](C(C)C)C(=O)O[C@H]4C)c3nc-2c(C(=O)N[C@@H]2C(=O)N[C@H](C(C)C)C(=O)N3CCC[C@H]3C(=O)N(C)CC(=O)N(C)[C@@H](C(C)C)C(=O)O[C@H]2C)c(N)c1=O
growth (0.0025 µM): 42.6% | growth (10 µM): -24.3% (active)

CN(C)CCNc1ncc(F)c(-c2cnc3cc(-c4cnn(C)c4)ccn23)n1
growth (0.005 µM): 101% | growth (30 µM): 4.9% (active)

COc1cccc2c1C(=O)c1c(O)c3c(c(O)c1C2=O)C[C@@](O)(C(=O)CO)C[C@@H]3OC1CC(N)C(O)C(C)O1 (some centres undefined)
growth (0.0025 µM): 100% | growth (2.5 µM): 81.9% | growth (10 µM): -21.8% (active)

COc1ccc(CNC(=O)COc2ccc(/C=N/Nc3nc4ccccc4s3)cc2)cc1
growth (10 µM unless noted): 105%

CC1(C)OB(c2ccc(Cn3cc(F)c(=O)[nH]c3=O)cc2)OC1(C)C
growth (10 µM): 97.7% | growth (50 µM): 32.5%

S=P(N1CC1)(N1CC1)N1CC1
growth (10 µM): 99.5% and 32.7% | growth (100 µM): 9.95% (active)

COc1ccc(C2CC(c3cccs3)=NN2c2ccc(S(=O)(=O)NC(=O)Nc3ccc(C)cc3)cc2)cc1 (centres undefined)
growth (10 µM unless noted): 126%

O=c1[nH]cc(F)c(=O)[nH]1
growth (10 µM): 59.7% | growth (25 µM): 47.9% | growth (50 µM): 77.6%
